# High-throughput results deposited in PubChem BioAssay by National Center for Advancing Translational Sciences (NCATS).
# In the library only some 7.5% were active in any assay of this set; here they are far more common.
# Luc counter: blocks Kinase-Glo luciferase, a counter-screen artifact; Potency, µM (doses to about 38.3 µM), hits mostly inhibitors; 200,000 tested, 0.28% active; Kinase-Glo luciferase, ATP luminescence, 8 min; Q27757; note: nearly all actives have a fitted effect of over 60% in size
#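 Compounds were added to a substrate mix at pH 7.2 (50 mM imidazole, 10 uM ATP, within the enzyme's linear range), followed by Kinase-Glo detection reagent; luminescence was measured after 8 minutes at ambient temperature.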
# FLuc modulator: firefly luciferase modulation, counter-screen for miR-21 project | purified FLuc, Km substrates, luminescence inhibition | Potency, µM (highest dose often 57.5 µM), usual class: inhibitors | 360,000 tested, 6.9% active | AID 588342; note: nearly all actives have a fitted effect of over 55% in size
# Target sequence (P08659 whole entry, looked up): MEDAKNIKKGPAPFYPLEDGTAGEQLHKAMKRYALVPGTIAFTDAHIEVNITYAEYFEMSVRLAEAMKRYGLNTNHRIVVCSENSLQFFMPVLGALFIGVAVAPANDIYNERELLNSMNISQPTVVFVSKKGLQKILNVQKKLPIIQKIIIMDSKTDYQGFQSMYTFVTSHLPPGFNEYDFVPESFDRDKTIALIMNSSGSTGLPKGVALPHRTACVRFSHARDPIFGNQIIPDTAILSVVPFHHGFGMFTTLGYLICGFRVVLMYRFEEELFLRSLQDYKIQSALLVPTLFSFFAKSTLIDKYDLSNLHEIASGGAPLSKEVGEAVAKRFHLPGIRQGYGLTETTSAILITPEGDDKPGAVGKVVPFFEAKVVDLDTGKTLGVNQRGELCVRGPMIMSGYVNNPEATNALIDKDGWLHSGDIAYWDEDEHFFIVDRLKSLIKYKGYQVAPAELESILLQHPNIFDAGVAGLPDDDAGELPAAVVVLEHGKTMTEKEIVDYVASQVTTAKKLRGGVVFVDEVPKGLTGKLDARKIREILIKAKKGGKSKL
#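 Biochemical qHTS of compounds, final roughly 60 µM downward over six points, against 10 nM purified firefly luciferase using Km concentrations of substrates (10 uM D-luciferin, 10 uM ATP) in Tris acetate pH 7.5 buffer; luminescence output.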
# Rab9 promoter act: activators of Rab9 promoter. Huh7 Rab9 promoter-luciferase reporter, luminescence, 24 h. Potency, µM (highest dose often 9.22 µM), usual class: activators. 320,000 tested, 2.8% active. AID 485297; note: nearly all actives have a fitted effect of over 60% in size
#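 Luminescence read-out: Huh7 cells stably expressing Rab9-luciferase, treated 24 h with compound at 37 °C, then lysed with luciferase reagent for 10 min at ambient before reading.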
# SMN2 splice up: SMN2 splice variant enhancement. AID 1458. Potency, µM (top dose mostly 46.1 µM), actives largely listed as activators. 210,000 tested, 2.8% active. HEK293 SMN2-luciferase splicing reporter, luminescence, 30-36 h; note: nearly all actives have a fitted effect of over 55% in size
#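 HEK293 cells carry an SMN2 […]–luciferase reporter in which exon 7 inclusion puts luciferase in frame. Cells were plated 10-12 h before compound addition, then incubated 30-36 h at 37C. ONE-Glo luminescence was read; sodium butyrate at 4.5 mM final served as control.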
# ELG1 genotoxic: inducers of genotoxicity in HEK293T ELG1-luciferase cells; 330,000 tested, 1.3% active; Potency, µM (top dose mostly 46 µM), actives largely listed as activators; HEK293T ELG1-luciferase reporter, luminescence, 16 h; AID 504466; note: nearly all actives have a fitted effect of over 60% in size
#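 HEK293T cells expressing luciferase-tagged ELG1 were treated with compound or DMSO for 16 hr at 37°C. Luciferase activity was then read after 30 min with ONE-Glo at room temperature; rising signal flags genetic stress.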
# NPC1 promoter act: activates the NPC1 promoter; Huh7 NPC1 promoter luciferase reporter, 24 h; Potency, µM (titrated, usually from 9.22 µM), most hits filed as activators; 320,000 tested, 2.4% active; AID 485313; note: nearly all actives have a fitted effect of over 60% in size
#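 NPC1 promoter–luciferase Huh7 cells; 24 h compound; luminescence.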
# Numbers stand for hits; n = inactive; u = inconclusive; x = no result given; [ ] = remark or other dose. Calls come from the whole dose curve; as a rule, active = well fitted curve in the direction sought with a large enough effect; inconclusive = small, poorly fitted or top-dose-only effect, or another doubt; inactive = no such curve, though single readings can be large; an effect the other way counts as inactive or inconclusive.
SMILES,Luc counter,FLuc modulator,Rab9 promoter act,SMN2 splice up,ELG1 genotoxic,NPC1 promoter act
NCCCC(O)(P(=O)(O)O)P(=O)(O)O,n,x,x,n,x,x
CCOC(=O)c1sc(NC(=O)C2CC2)cc1C,n,u,n,n,n,n
COCCN1C(=O)/C(=C/c2ccc(N3CCCC3)cc2)SC1=S,n,u,u,n,n,u
Cc1ccc(-c2cc(C(F)(F)F)n3ncc(-c4ccccc4)c3n2)cc1,x,n,x,n,x,x
CS(=O)(=O)N1CCC(C(=O)Nc2cc(Cl)c(Cl)cc2Cl)CC1,x,n,n,x,n,n
Cc1ccc(OCC(=O)N2CCCCCC2)c(C)c1,n,n,n,7.08µM,u,n
CSc1ccc(CNc2ccc(C)cc2)cc1,n,9.5µM,4µM,n,u,3.5µM
COc1ccc(C(=O)C2CCN(C(=S)NCCc3ccc(OC)c(OC)c3)CC2)cc1,n,19µM,n,x,n,n
CCC(C)c1ccc(Nc2ncccc2C#N)cc1 (stereo not given),n,21.3µM,u,u,u,u
Nc1c(-c2ccccc2)cnn1-c1ccccc1,x,11µM,3.5µM,x,u,3.2µM
Cc1cccc(CNc2cc(-c3ccccc3C)ncn2)c1,n,x,x,n,x,x
C=CCSC1=N/C(=C\c2ccc(C(=O)O)cc2)C(=O)S1,n,11µM,n,n,n,n
O=C(Nc1ccc(Cl)c(Cl)c1)c1ccc(Cl)c(Cl)c1,x,12µM,3.5µM,x,n,3.5µM
O=C(NCc1ccco1)c1cc(=O)c2ccccc2o1,n,n,n,n,n,n
O=C(O)c1ccc(Oc2nc3ccccc3s2)cc1,n[7.66 µM],x,x,u,x,x
O=C(Nc1nnc(S(=O)(=O)N2CCOCC2)s1)c1ccc(F)cc1,x,n,n,x,n,n
O=C(N=Nc1ccc(NOC(=O)c2ccccc2Br)cc1)c1ccccc1O,n,8.5µM,u,n,n,u
COc1ccc(NC(=O)CSc2oc(-c3ccc(F)cc3)nc2S(=O)(=O)c2ccc(C)cc2)c(OC)c1,x,n,x,n,x,x
Cc1cc(Cl)ccc1OCc1nc(-c2ccc(O)cc2)n[nH]1,n,10.7µM,n,n,n,n
C/C(=N\Nc1ccc(C(=O)O)cc1)c1ccc(Cl)s1,x,0.953µM,0.282µM,x,n,0.398µM
C=CCn1c(O)c(N=O)c2ccccc21,x,n,n,x,n,n
COc1cc(C(C)=O)ccc1OCC(=O)Nc1ccc(C)c(S(=O)(=O)N2CCCCCC2)c1,x,n,n,x,n,n
COc1ccc(C(=O)O)cc1NC(=S)NC(=O)c1ccc(-c2ccc(Cl)cc2)o1,n,13µM,n,n,n,n
CCC(Cn1nnc2ccccc2c1=O)NC(=O)Nc1ccccc1Cl (stereo not given),x,n,x,n,x,x
O=C(Nc1nnc(S(=O)(=O)N2CCCC2)s1)c1cccc([N+](=O)[O-])c1,x,15.1µM,n,x,n,n
SMILES,Luc counter,FLuc modulator,Rab9 promoter act,SMN2 splice up,ELG1 genotoxic,NPC1 promoter act
COc1cc(C(=O)NCC(=O)OCCN2C(=O)c3ccccc3C2=O)cc(OC)c1OC,n,n,n,n,n,n
O=C(COC(=O)CCCSc1nc2ccccc2[nH]1)Nc1cccc(F)c1,x,13µM,n,x,n,n
CCN1CCN(Cc2ccc(NC(=O)c3cc(NC(=O)C(=O)c4c[nH]c5ccccc45)cc(OC)c3)cc2C(F)(F)F)CC1,x,9.53µM,n,x,n,n
CCOc1ccc(-c2cccc(NC(=O)COc3ccc(Cl)cc3)c2)nn1,x,13µM,n,x,n,n
C/C(=N/NC(=O)c1cnccn1)c1ccncc1,n,n,n,n,n,n
CCN1CCN(Cc2c(O)ccc3c2O/C(=C\c2ccccc2)C3=O)CC1,n,n,n,n,n,n
Cc1cccc(OCC(=O)Nc2nnc(S(=O)(=O)N3CCCCCC3)s2)c1,x,n,n,x,n,n
COCc1cc(=O)n2c(-c3ccc(C)cc3)n[nH]c2n1,n,9.5µM,n,u,n,n
Cc1ccccc1NC(=O)CC1NCCNC1=O (stereo not given),x,n,x,n,x,x
COc1ccc(CNc2ncncc2-c2ccc3c(c2)OCO3)c(OC)c1,n,x,x,n,x,x
Cc1nn(C(C)C(=O)N2CCN(c3ccc(F)cc3)CC2)c(=O)c2c1sc1ccccc12 (stereo not given),x,n,x,x,x,x
CN(C)CCNC(=O)CN1C(=O)COc2ccc(S(=O)(=O)N3CCCC3)cc21,x,n,x,n,x,x
CCOc1ccc(NS(=O)(=O)c2cc(NC(=O)c3ccc(C)cc3)ccc2Cl)cc1,n,13µM,n,n,n,n
O=C(NNC(=O)c1cc(-c2ccccc2)nc2ccccc12)c1csc(N2CCOCC2)n1,x,u,n,x,n,n
CCOc1ccc(NC(=O)Cn2cc(S(=O)(=O)c3ccc(C)cc3)c(=O)c3cc(F)ccc32)cc1,x,n,x,n,x,x
COc1ccc(CNC(=O)CN2C(=O)CSc3ccc(S(=O)(=O)N4CCCCC4)cc32)cc1,x,n,n,x,n[9.26 µM],n
Cc1ccc2nc(SCC(=O)Nc3ccc4c(c3)OCCO4)[nH]c2c1,n,15µM,n,n,n,n
CCOc1ccc2nc(N3CCCC(C(=O)Nc4ccc(OC)c(Cl)c4)C3)sc2c1 (stereo not given),x,3.01µM,x,20µM,x,x
NCCC[C@@H](CC(=O)N[C@@H]1CCNC[C@H]1C(=O)N[C@H](CC(=O)N[C@@H](CCC(=O)O)CC(=O)O)Cc1ccccc1)NC(=O)C[C@H](Cc1c[nH]c2ccccc12)NC(=O)[C@@H]1CCCC[C@H]1N,n,x,x,n,x,x
CC1=C(C(=O)O)N2C(=O)[C@@H](NC(=O)C(N)C3=CCC=CC3)[C@H]2SC1 (stereo not given in full),n,x,n,n,x,n
CCC(Sc1nnc(C)n2c1cc1occc12)C(=O)Nc1ccccc1F (stereo not given),x,n,x,x,x,x
COc1ccc(-c2csc(NC(=O)CCN3C(=O)C4CC=CCC4C3=O)n2)cc1OC (stereo not given),x,17µM,n,x,n,n
COc1cc(/C=N/Nc2ccc(Cl)c(C(=O)O)c2)ccc1OC(=O)c1cccs1,n,24µM,u,n,n,n
O=S(=O)(c1ccc(OC(F)(F)F)cc1)N1CCC(c2nc3ccccc3s2)CC1,x,n,x,n,x,x
Cc1nc(C)c(-c2csc(NCc3ccco3)n2)s1,n,15µM,u,u,13µM,n
SMILES,Luc counter,FLuc modulator,Rab9 promoter act,SMN2 splice up,ELG1 genotoxic,NPC1 promoter act
O=C(Nc1nc2c(s1)CCCC2)c1ccc(Br)s1,n,1.5µM,0.5µM,u,u,2.8µM
COc1ccc(-c2cc(C(=O)N3CCCc4ccccc43)no2)cc1,n,6.01µM,u,n,n,u
C=C1CC23C[C@H]4[C@@H]5[C@@]6(C)C[C@H](OC(=O)c7ccccc7)[C@@H](OC(C)=O)[C@]57[C@@H]2[C@@H](OC(C)=O)[C@H]1[C@@H](O)[C@H]3[C@H]7N4C6,n,x,x,n,x,x
CC1CCN(C(=O)c2[nH]cnc2C(=O)N[C@@H](C)c2ccccc2)CC1,x,n,n,x,n,n
Cc1cc(Cl)ccc1OCCCC(=O)NN,n,n,n,n,n,n
CCN(CC)C(=O)C1CCCN(c2ncnc3c2c(-c2ccccc2)cn3-c2cccc(C)c2)C1 (stereo not given),x,n,x,x,x,x
CCOC(=O)c1sc2nc3n(c(=O)c2c1C)CCC3,n,u,n,n,n,n
Cc1nc2cc(NC(=O)NCc3ccco3)ccc2n1C,n,u,u,u,15µM,n
